Results from a collection of fitness landscapes (doi:10.1126/science.1257360).
Whole data set: some 140,000 sequences, median “enrichment ratio after two sorts for PhoP signalling” near 0, cut for the highest 2% near 11. This excerpt belongs to a sample that is enriched for the highest values.

B1: PhoQ; a variant is named by its letters at X, in order, P23837 (parent)
chain: MKKLLRLFFPLSLRVRFLLATAAVVLVLSLAYGMVALIGYSVSFDKTTFRLLRGESNLFYTLAKWENNKLHVELPENIDKQSPTMTLIYDENGQLLWAQRDVPWLMKMIQPDWLKSNGFHEIEADVNDTSLLLSGDHSIQQQLQEVREDDDDAEMTHSVAVNVYPATSRMPKLTIVVVDTIPVELKSSYMVWSWFIYVLSANLLLVIPLLWVAAWWSLRPIEALAKEVRELEEHNRELLNPATTRELTSLVRNLNRLLKSERERYDKYRTTLTDLTHSLKTPLXXLQXXLRSLRSEKMSVSDAEPVMLEQISRISQQIGYYLHRASMRGGTLLSRELHPVAPLLDNLTSALNKVYQRKGVNISLDISPEISFVGEQNDFVEVMGNVLDNACKYCLEFVEISARQTDEHLYIVVEDDGPGIPLSKREVIFDRGQRVDTLRPGQGVGLAVAREITEQYEGKIVAGESMLGGARMEVIFGRQHSAPKDE

Variants of: B1
Assay: enrichment ratio after two sorts for PhoP signalling (ratio (wild type AVST 3.29)); higher = more functional
Conditions: with PhoP (E. coli)

Variant	enrichment ratio
THML	12.8
SQML	4.5
ACML	17.8
AKML	9.72
FDML	≤ 0.25
WQML	≤ 0.25
YHML	≤ 0.25
ADML	21.8
ACRL	≤ 0.25
ACIL	10.3
NHML	≤ 0.25
AQML	24.2
LQYI	≤ 0.25
LLQA	≤ 0.25
YWKI	≤ 0.25
RIIT	≤ 0.25
VAHN	≤ 0.25
PEIM	≤ 0.25
VACQ	≤ 0.25
AWDP	≤ 0.25
AYET	≤ 0.25
GVGM	≤ 0.25
RTSP	≤ 0.25
PEMC	≤ 0.25

Variant	enrichment ratio
IARY	≤ 0.25
NQML	≤ 0.25
AAML	14.7
KKML	≤ 0.25
YAML	8.51
TQML	22.5
AHML	4.34
ATML	11.3
IAML	4.62
EQML	≤ 0.25
VHML	≤ 0.25
AIML	21.2
AYML	≤ 0.25
NGCN	≤ 0.25
YSQW	≤ 0.25
TCLD	≤ 0.25
PESS	≤ 0.25
GECM	15.3
GACM	12.2
GICK	9.7
GAAM	≤ 0.25
GECK	≤ 0.25
GEWM	≤ 0.25
GGCM	9.15

Variant	enrichment ratio
RICM	≤ 0.25
GACK	≤ 0.25
GICM	38.3
GNCM	11.7
GTCM	5.28
SFIL	≤ 0.25
GTSW	≤ 0.25
QVGM	0.458
TTQP	≤ 0.25
LWAS	≤ 0.25
DYTN	≤ 0.25
TRCM	12.4
KMCM	≤ 0.25
KRCM	≤ 0.25
GMCK	≤ 0.25
GMCM	22
HRCM	≤ 0.25
EYMP	≤ 0.25
MHHS	≤ 0.25
YVFC	≤ 0.25
GPTW	≤ 0.25
RAKA	≤ 0.25
TGTI	13.2
RGTI	≤ 0.25

Variant	enrichment ratio
AGTI	16.7
KSTI	≤ 0.25
AGTH	5.3
AGTK	≤ 0.25
QIMM	≤ 0.25
SDFW	≤ 0.25
QQHA	≤ 0.25
GQMD	≤ 0.25
YKAP	≤ 0.25
KLPM	≤ 0.25
FVPN	≤ 0.25
IQAA	≤ 0.25
AQQN	≤ 0.25
AQAS	18.6
YTAN	≤ 0.25
AKAN	≤ 0.25
ATAN	29.1
AQAN	18.7
AQAA	12.7
AKAA	4.65
AKAS	9.64
WQAS	≤ 0.25
ATMN	≤ 0.25
AYFR	≤ 0.25

Variant	enrichment ratio
WMYW	≤ 0.25
IMAW	≤ 0.25
RNGP	≤ 0.25
PWQL	0.791
DNHF	≤ 0.25
TNNI	3.41
NAGF	≤ 0.25
MAGS	17.7
MAGD	≤ 0.25
MAVK	≤ 0.25
MAGF	14.5
KAGF	≤ 0.25
AHRA	≤ 0.25
CFDS	≤ 0.25
MCPV	≤ 0.25
DLEL	≤ 0.25
LYPG	≤ 0.25
ASMH	16.5
ASCH	13.6
KSMH	≤ 0.25
ASTH	6.74
ASCF	9.91
ASVH	8.62
KDVM	≤ 0.25

Variant	enrichment ratio
DIWH	≤ 0.25
RDYH	≤ 0.25
KKLQ	≤ 0.25
YHEH	≤ 0.25
RDFI	≤ 0.25
QGFE	≤ 0.25
QRYT	≤ 0.25
STYT	0.437
QGFQ	13.4
MVFE	≤ 0.25
LNYT	≤ 0.25
MVHP	0.338
LEYT	11.9
LTYT	≤ 0.25
FFFQ	≤ 0.25
QEYT	20.9
MVFQ	13.2
PAIE	≤ 0.25
FSRF	≤ 0.25
SYCE	2.48
VEGN	≤ 0.25
RAVD	≤ 0.25
VDID	≤ 0.25
QGGG	17.7

Variant	enrichment ratio
QGCI	19.5
FFGG	≤ 0.25
QGYK	0.706
FFWS	≤ 0.25
FQWS	≤ 0.25
QGWS	20.8
TPGG	≤ 0.25
QGCS	≤ 0.25
QGYV	11.2
QGCK	≤ 0.25
QGYI	17.5
NSEV	≤ 0.25
GKAT	≤ 0.25
WHGN	≤ 0.25
NVPF	≤ 0.25
QEFA	0.476
QGWI	22.5
MEFQ	3.08
QGDS	≤ 0.25
QEYI	13.9
QEWS	13.4
MAFE	8.88
QRWS	≤ 0.25
QGRA	≤ 0.25

Variant	enrichment ratio
STYI	≤ 0.25
QPWS	≤ 0.25
MAFQ	24.4
RMEL	≤ 0.25
DLMW	≤ 0.25
PLYK	≤ 0.25
KDVS	≤ 0.25
RYGQ	≤ 0.25
QQYQ	≤ 0.25
NKEY	≤ 0.25
TTLW	≤ 0.25
VACH	≤ 0.25
ISIQ	≤ 0.25
QGGS	14.5
FCWE	≤ 0.25
QPGS	≤ 0.25
FFWE	≤ 0.25
QGWE	14.3
FFGS	≤ 0.25
FTRQ	≤ 0.25
DCTH	≤ 0.25
VFMI	≤ 0.25
SHFN	≤ 0.25
FRIN	≤ 0.25

Variant	enrichment ratio
TVTC	14.5
TSSC	12.8
SPTC	≤ 0.25
NSSC	≤ 0.25
KSSC	≤ 0.25
TSNK	≤ 0.25
TSSA	11.3
KSTC	≤ 0.25
MMTC	≤ 0.25
TSTC	17.2
KSSA	≤ 0.25
FSSA	≤ 0.25
NVLH	≤ 0.25
LSRG	≤ 0.25
REYW	≤ 0.25
PQTM	≤ 0.25
TVEK	13.3
PVEK	≤ 0.25
SPEK	≤ 0.25
PFML	≤ 0.25
SGNG	≤ 0.25
TKIS	4.17
TKQV	4.75
AKIM	4.82

Variant	enrichment ratio
MKIM	≤ 0.25
TKIM	15.1
TKIV	11.9
SEYW	≤ 0.25
QMAQ	≤ 0.25
QWLW	≤ 0.25
LLLD	≤ 0.25
NKIV	≤ 0.25
AKLA	5.14
AKLS	13.1
TKLS	19.9
MKLS	≤ 0.25
AILS	9.63
TKLA	4.75
QRQP	≤ 0.25
INTT	≤ 0.25
MEQI	≤ 0.25
AQQM	≤ 0.25
YYHN	≤ 0.25
TEQA	13.7
TEQH	3.62
TEQP	≤ 0.25
NEQM	≤ 0.25
TEQM	17.8

Variant	enrichment ratio
TEHN	11.9
NEQI	≤ 0.25
TEQI	15
MEHN	≤ 0.25
LPHR	≤ 0.25
ADGW	≤ 0.25
NDRR	≤ 0.25
IIAQ	≤ 0.25
SFDP	≤ 0.25
VFVP	≤ 0.25
AQQI	14.3
AQIY	24
TEYM	≤ 0.25
WQIY	≤ 0.25
ADQI	≤ 0.25
AKQI	≤ 0.25
QEQY	≤ 0.25
IQIY	≤ 0.25
TEEN	3.06
TEQY	12.5
TEGY	1.36
TEQN	34.8
DNYP	≤ 0.25
EFNV	≤ 0.25

Variant	enrichment ratio
FGIV	2.4
ALMP	≤ 0.25
MHTV	≤ 0.25
FMAD	≤ 0.25
GMNN	≤ 0.25
WNWL	≤ 0.25
SPTG	≤ 0.25
STSI	8.26
TVTG	15.3
KSTG	≤ 0.25
SSSK	≤ 0.25
SGSI	15.9
SGDH	≤ 0.25
SQSI	16.7
SGSK	≤ 0.25
SSSR	≤ 0.25
SSSI	15.2
SRSI	≤ 0.25
MQVF	1.6
KTET	≤ 0.25
FTCL	9.73
RLFE	≤ 0.25
YKMG	≤ 0.25
LISD	≤ 0.25

Variant	enrichment ratio
NVSI	≤ 0.25
FSSI	0.692
LLSI	≤ 0.25
SESI	12.7
SPSI	≤ 0.25
DDSI	≤ 0.25
SESR	4.3
KSSI	≤ 0.25
VLSI	≤ 0.25
TVSI	17.4
TSSI	19.5
TLSI	18.6
DSES	≤ 0.25
NHHT	≤ 0.25
VGTA	≤ 0.25
EQHP	≤ 0.25
LVPM	≤ 0.25
QFFS	≤ 0.25
